# Assay results as given in ChEMBL document CHEMBL5606460, “ASAP - DENV-2 NS2B-NS3 protease fluorescence single point” (2024).
# Out of some 2,000 compounds screened, about 110 (5.5%) showed an effect of 50% or more. Shown is part of a subset that was picked to be rich in strong results.
# Target: Genome polyprotein (dengue virus type 2) (UniProt P29990)
# [1] = Thailand/16681/1984, Concentration 25.0 uM, Number of replicates 1.0
compound,measurement,setting,value
CC(C)(CO)NC(=O)c1cc(Cl)cc(NS(=O)(=O)c2ccccc2)c1,inhibition,"Thailand/16681/1984, Concentration 49.5 uM, Number of replicates 2.0, Standard deviation 0.43077113751226487 %",-5.72%
same,inhibition,"Thailand/16681/1984, Concentration 99.01 uM, Number of replicates 2.0, Standard deviation 0.028975789763845603 %",-4.57%
same,inhibition,"Thailand/16681/1984, Concentration 198.0 uM, Number of replicates 2.0, Standard deviation 1.4999717780869397 %",-2.99%
O=Cc1ccc(N2CCC(C(=O)NCc3cc(C(F)(F)F)ccc3C(F)(F)F)CC2)cc1,inhibition,[1],1.04%
Cn1cnc2[nH]c(C(=O)N3CC[C@H](c4c[nH]c5ccccc45)C3)cc21,inhibition,"Thailand/16681/1984, Concentration 49.5 uM, Number of replicates 2.0, Standard deviation 2.003876801484884 %",-2.49%
same,inhibition,"Thailand/16681/1984, Concentration 99.01 uM, Number of replicates 2.0, Standard deviation 1.2772748269322285 %",-1.94%
same,inhibition,"Thailand/16681/1984, Concentration 198.0 uM, Number of replicates 2.0, Standard deviation 1.685869304282425 %",-0.105%
O=Cc1ccc(N2CCC(C(=O)Nc3ccc(Cl)c(Cl)c3)CC2)cc1,inhibition,[1],11.8%
O=Cc1ccc(N2CCC(C(=O)Nc3cc(Cl)c(O)c(Cl)c3)CC2)cc1,inhibition,[1],100%
O=Cc1ccc(N2CCC(C(=O)Nc3cc(Cl)ccc3Br)CC2)cc1,inhibition,[1],13.8%
O=Cc1ccc(N2CCC(C(=O)Nc3cc(Cl)cc(Cl)c3O)CC2)cc1,inhibition,[1],98.2%
O=Cc1ccc(N2CCC(C(=O)Nc3cc(Cl)c(F)c(Cl)c3)CC2)cc1,inhibition,[1],13.1%
O=Cc1ccc(N2CCC(C(=O)Nc3cc(Cl)cc([N+](=O)[O-])c3O)CC2)cc1,inhibition,[1],90.5%
O=Cc1ccc(N2CCC(C(=O)Nc3ccc([N+](=O)[O-])cc3Cl)CC2)cc1,inhibition,[1],23.5%
O=Cc1ccc(N2CCC(C(=O)Nc3c(Cl)cc(Cl)cc3Br)CC2)cc1,inhibition,[1],13.4%
O=Cc1ccc(N2CCC(C(=O)Nc3ccc(O)cc3[N+](=O)[O-])CC2)cc1,inhibition,[1],24.5%
c1cnc2c(C3CCN(Cc4cnn5ccccc45)CC3)c[nH]c2c1,inhibition,"Thailand/16681/1984, Concentration 49.5 uM, Number of replicates 2.0, Standard deviation 1.316281988110152 %",-4.72%
same,inhibition,"Thailand/16681/1984, Concentration 99.01 uM, Number of replicates 2.0, Standard deviation 2.2605015442223797 %",-3.44%
same,inhibition,"Thailand/16681/1984, Concentration 198.0 uM, Number of replicates 2.0, Standard deviation 0.9691516929362414 %",-2.08%
O=Cc1ccc(N2CCC(C(=O)N3CCN(C(=O)Cc4ccccc4)CC3)CC2)cc1,inhibition,[1],12.3%
CN(C)C1(CNC(=O)C2CCN(c3ccc(C=O)cc3)CC2)CCOCC1,inhibition,[1],12.1%
NCc1ncc(C(=O)Nc2ccccc2N2CCC(CO)CC2)c(C(F)(F)F)n1,inhibition,"Thailand/16681/1984, Concentration 49.5 uM, Number of replicates 2.0, Standard deviation 1.1543273279104322 %",2.58%
same,inhibition,"Thailand/16681/1984, Concentration 99.01 uM, Number of replicates 2.0, Standard deviation 0.2964400275887672 %",4.99%
same,inhibition,"Thailand/16681/1984, Concentration 198.0 uM, Number of replicates 2.0, Standard deviation 0.14686490832106133 %",6.91%
NCc1cccc(NC(=O)[C@H]2CN(C(=O)OCc3ccccc3)CC23CCOCC3)c1,inhibition,"Thailand/16681/1984, Concentration 49.5 uM, Number of replicates 2.0, Standard deviation 3.4820905640560142 %",-2.83%
same,inhibition,"Thailand/16681/1984, Concentration 99.01 uM, Number of replicates 2.0, Standard deviation 3.010767204046265 %",-1.08%
same,inhibition,"Thailand/16681/1984, Concentration 198.0 uM, Number of replicates 2.0, Standard deviation 2.6769829613344203 %",-0.776%
O=Cc1ccc(N2CCC(C(=O)Nc3ccc(OC(F)(F)F)cc3Cl)CC2)cc1,inhibition,[1],13.6%
COc1cc(COc2cncnc2)nc(N2CCNCC2)n1,inhibition,"Thailand/16681/1984, Concentration 49.5 uM, Number of replicates 2.0, Standard deviation 3.306986633712837 %",-2.35%
same,inhibition,"Thailand/16681/1984, Concentration 99.01 uM, Number of replicates 2.0, Standard deviation 2.7720530174645646 %",-0.505%
same,inhibition,"Thailand/16681/1984, Concentration 198.0 uM, Number of replicates 2.0, Standard deviation 2.4477408574870583 %",0.524%
O=C(NCc1cocn1)c1cc(Cl)ccc1NS(=O)(=O)c1ccc(Oc2ccccc2Cl)cc1,inhibition,"Thailand/16681/1984, Concentration 49.5 uM, Number of replicates 2.0, Standard deviation 0.2927162692291327 %",78.5%
same,inhibition,"Thailand/16681/1984, Concentration 99.01 uM, Number of replicates 2.0, Standard deviation 0.11144031356026086 %",70.2%
same,inhibition,"Thailand/16681/1984, Concentration 198.0 uM, Number of replicates 2.0, Standard deviation 0.4940824474713894 %",60.8%
O=C(NCc1c[nH]nn1)c1cc(Cl)ccc1NS(=O)(=O)c1ccc(Oc2ccccc2Cl)cc1,inhibition,"Thailand/16681/1984, Concentration 49.5 uM, Number of replicates 2.0, Standard deviation 0.023138282657692737 %",75.2%
same,inhibition,"Thailand/16681/1984, Concentration 99.01 uM, Number of replicates 2.0, Standard deviation 0.008898717007196123 %",63.2%
same,inhibition,"Thailand/16681/1984, Concentration 198.0 uM, Number of replicates 2.0, Standard deviation 0.06140627240643217 %",36.5%
Cc1ccc(CNC(=O)c2cc(Cl)ccc2NS(=O)(=O)c2ccc(Oc3ccccc3Cl)cc2)s1,inhibition,"Thailand/16681/1984, Concentration 49.5 uM, Number of replicates 2.0, Standard deviation 0.032039697063193553 %",83.2%
same,inhibition,"Thailand/16681/1984, Concentration 99.01 uM, Number of replicates 2.0, Standard deviation 0.20602188771616411 %",78.6%
same,inhibition,"Thailand/16681/1984, Concentration 198.0 uM, Number of replicates 2.0, Standard deviation 0.539307027447943 %",69.5%
COc1cccc(Cn2cc(C3CCNCC3)c(C)n2)n1,inhibition,"Thailand/16681/1984, Concentration 49.5 uM, Number of replicates 2.0, Standard deviation 0.5897033629115713 %",-3.33%
same,inhibition,"Thailand/16681/1984, Concentration 99.01 uM, Number of replicates 2.0, Standard deviation 0.7206939136220955 %",-3.64%
same,inhibition,"Thailand/16681/1984, Concentration 198.0 uM, Number of replicates 2.0, Standard deviation 2.0772079346215944 %",-3.79%
CCCCCC(=O)N[C@H](C(=O)N1CCC[C@@H](N)C1)c1ccc(OCc2ccccc2)cc1,inhibition,"Thailand/16681/1984, Concentration 49.5 uM, Number of replicates 2.0, Standard deviation 1.275572557867722 %",-0.123%
same,inhibition,"Thailand/16681/1984, Concentration 99.01 uM, Number of replicates 2.0, Standard deviation 1.3300520589416613 %",0.674%
same,inhibition,"Thailand/16681/1984, Concentration 198.0 uM, Number of replicates 2.0, Standard deviation 1.6287502093065211 %",2.04%
